# From PubChem BioAssay (NCI)
# The panel holds about 83,000 compounds, 20% with a hit somewhere; the sample as a whole holds those more often.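 Percent growth is the endpoint: 0 to 100 indicates growth inhibition (40 means 60% inhibition), 0 means no net growth, and negative values indicate cell death.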 A number with no mark means an inactive call. The source made the active and inactive calls. Rule for the calls: active = growth percent below 10; inactive = the rest.
# System: MALME-3M melanoma
# Test: NCI-60 one-dose screen, 48 h (100 = growth as untreated, 0 = no growth, -100 = all killed)
# Conditions: 10 µM unless noted
row,SMILES,growth
1,CC(C)Cc1ccc(C(C)C(=O)NCc2ccc(Cn3c(=O)sn(-c4ccc(Cl)cc4)c3=O)cc2)cc1 (stereo unspecified),79.2%
2,COc1ccc(Cn2nc3c(c2-c2cc(OC)c(OC)c(OC)c2)-c2oncc2CC3)cc1,93.7%
3,Cc1ccc(C(c2c(O)c3cc(Br)ccc3[nH]c2=O)c2c(O)c3cc(Br)ccc3[nH]c2=O)cc1,91%
4,CN1CCN(Cc2ccc(NC(=O)c3cncc(C#Cc4cnccc4C(F)(F)F)c3)cc2C(F)(F)F)CC1,15.3%
5,COc1ccc(/C=C/c2n[nH]c3ccc(N4CCOC4=O)cc23)cc1,59.9%
6,COc1cc2nnn3c4ncccc4c(N=O)c3c2cc1OC,91.2%
7,Cc1cc2nc(-c3ccccc3)c(-c3ccccc3)nc2cc1C,113%
8,Cc1ccc2[nH]c(=O)cc(-n3nncc3COc3ccc(C=O)cc3)c2c1,100%
9,CCCOc1nc(SCCC)nc2c1cnn2-c1ccccc1,119%
10,NC(=O)c1cccc(-c2ccccc2N2CCCCC2)c1,80.8%
11,COc1cc2ncnc(Nc3ccc(C(=O)/C=C/c4ccc(C(F)(F)F)cc4F)cc3)c2cc1OC,106%
12,CC(=O)OCCCCCNc1ccccc1,103%
13,O=C(Nc1sc2c(c1C(=O)O)CCCC2)c1cccc(C(F)(F)F)c1,99.9%
14,CCN1C(=O)N(CC)C2NC(SC)=NC21 (stereo unspecified),95%
15,C/C(=C(/c1ccccc1)c1ccc(OCC(O)CN2CCOCC2)cc1)c1ccccc1 (stereo unspecified),75.3%
16,COc1ccc(C(=O)c2cc3c(N)c(C(=O)Nc4ccc(Br)cc4)sc3nc2C)cc1,54.3%
17,CCOC(=O)Oc1c(OC)cc(C(=O)O[C@@H]2C[C@@H]3CN4CCc5c([nH]c6cc(OC)ccc56)[C@H]4C[C@@H]3[C@H](C(=O)OC)[C@H]2OC)cc1OC,58.9%
18,COc1ccc(-c2nc(N/N=C/c3ccco3)nc(N3CCOCC3)c2C#N)cc1,59.5%
19,CCC(=O)c1ccc(O)c(OC)c1,104%

row,SMILES,growth
1,COc1ccc(-c2nc(N=Nc3c(O)[nH]c4ccccc34)nc(N3CCOCC3)c2C#N)cc1,51%
2,CCCCCCCCCCCCCCCC(=O)OC[C@@]1(O)C[C@@]23CC[C@@H]4C(C)(C)[C@H](O)CC[C@@]4(C)[C@@H]2CC[C@H]1C3,114%
3,FC(F)(F)Oc1cccc(-c2cc(NCCCCCCNc3cc(-c4cccc(OC(F)(F)F)c4)nc4ccc(N5CCCC5)cc34)c3cc(N4CCCC4)ccc3n2)c1,-96.2% (active)
4,COc1ccc(C2=C(c3ccccc3)c3ccc(OC(C)=O)cc3OC2(C)C)cc1,107%
5,Cc1c2c(cc[n+]1Cc1ccc(F)cc1)c1ccc(OCc3cccc(F)c3)cc1n2Cc1cccc(F)c1,-79.6% (active)
6,CC1=CC2(C)/C=C(C)/C=C\CC(O)/C=C3/C=CC(=C4C(=O)OC2(CC1C)C4=O)OC3 (stereo unspecified),-96.3% (active)
7,O=C1OC(=O)C2C1CC=CC2c1ccccc1 (stereo unspecified),78.8%
8,C=C(C)[C@H]1CC/C(C)=C/CC[C@]2(C)O[C@H]2CC/C(COC(=O)[C@@H](OC(C)=O)[C@H](NC(=O)c2ccccc2)c2ccccc2)=C\[C@@H]1O,100%
9,O=C(O)c1cn(C2CC2)c2cc(N3CCN(C(=O)C[n+]4cccc5ccccc54)CC3)c(F)cc2c1=O,-41.7% (active)
10,COc1ccc(Nn2c(SCC(=O)Nc3nc(-c4ccc(Cl)cc4)cs3)nc(C)c2C)cc1,99.1%
11,Cn1c2c(Cl)c(Cl)ccc2c2cc(N)[nH]c(=O)c21,102%
12,CC(=O)c1c[nH]c2ccc(-c3ccnc(Nc4ccc(NC(=O)c5cccc(F)c5)c(CN5CCOCC5)c4)n3)cc12,-21.7% (active)
13,Clc1nc(Nc2ccccc2)nc(Nc2ccccc2)n1,111%
14,O=C1Nc2c(ccc(Cl)c2Cl)/C1=C/c1ccccn1,85.5%
15,Cc1ccc2nc3c(cc2c1)CSc1nnc(-c2ccc[nH]c2=S)n1N3,97.7%
16,CN1CCN(C(=O)[C@]2(C)CC[C@]3(C)CC[C@]4(C)C(=CC(=O)[C@@H]5[C@@]6(C)CCC(=O)NC(C)(C)[C@@H]6CC[C@]54C)[C@@H]3C2)CC1,95.9%
17,COc1ccc(-c2nn(Cc3ccccc3)c3c2-c2oncc2CC3)cc1OC,138%
18,O=c1[nH]c2c(s1)CCCC2CN1CCCCC1 (stereo unspecified),107%
19,CC(C)(C)CC(C)(C)Nc1c(-c2ccc3c(c2)OCO3)nc2cnccn12,111%

# System: MDA-MB-231 breast
# Test: as above
# Conditions: 10 µM unless noted
row,SMILES,growth
1,CC(C)Cc1ccc(C(C)C(=O)NCc2ccc(Cn3c(=O)sn(-c4ccc(Cl)cc4)c3=O)cc2)cc1 (stereo unspecified),66.1%
2,COc1ccc(Cn2nc3c(c2-c2cc(OC)c(OC)c(OC)c2)-c2oncc2CC3)cc1,65.8%
3,Cc1ccc(C(c2c(O)c3cc(Br)ccc3[nH]c2=O)c2c(O)c3cc(Br)ccc3[nH]c2=O)cc1,70.5%
4,CN1CCN(Cc2ccc(NC(=O)c3cncc(C#Cc4cnccc4C(F)(F)F)c3)cc2C(F)(F)F)CC1,55.6%
5,COc1ccc(/C=C/c2n[nH]c3ccc(N4CCOC4=O)cc23)cc1,14.6%
6,COc1cc2nnn3c4ncccc4c(N=O)c3c2cc1OC,78.6%
7,Cc1cc2nc(-c3ccccc3)c(-c3ccccc3)nc2cc1C,94.5%
8,Cc1ccc2[nH]c(=O)cc(-n3nncc3COc3ccc(C=O)cc3)c2c1,101%
9,CCCOc1nc(SCCC)nc2c1cnn2-c1ccccc1,105%
10,NC(=O)c1cccc(-c2ccccc2N2CCCCC2)c1,100%
11,COc1cc2ncnc(Nc3ccc(C(=O)/C=C/c4ccc(C(F)(F)F)cc4F)cc3)c2cc1OC,90.7%
12,CC(=O)OCCCCCNc1ccccc1,98%
13,O=C(Nc1sc2c(c1C(=O)O)CCCC2)c1cccc(C(F)(F)F)c1,94%
14,CCN1C(=O)N(CC)C2NC(SC)=NC21 (stereo unspecified),103%
15,C/C(=C(/c1ccccc1)c1ccc(OCC(O)CN2CCOCC2)cc1)c1ccccc1 (stereo unspecified),104%
16,COc1ccc(C(=O)c2cc3c(N)c(C(=O)Nc4ccc(Br)cc4)sc3nc2C)cc1,66%
17,CCOC(=O)Oc1c(OC)cc(C(=O)O[C@@H]2C[C@@H]3CN4CCc5c([nH]c6cc(OC)ccc56)[C@H]4C[C@@H]3[C@H](C(=O)OC)[C@H]2OC)cc1OC,43.2%
18,COc1ccc(-c2nc(N/N=C/c3ccco3)nc(N3CCOCC3)c2C#N)cc1,86.1%
19,CCC(=O)c1ccc(O)c(OC)c1,92%

row,SMILES,growth
1,COc1ccc(-c2nc(N=Nc3c(O)[nH]c4ccccc34)nc(N3CCOCC3)c2C#N)cc1,42.6%
2,CCCCCCCCCCCCCCCC(=O)OC[C@@]1(O)C[C@@]23CC[C@@H]4C(C)(C)[C@H](O)CC[C@@]4(C)[C@@H]2CC[C@H]1C3,110%
3,FC(F)(F)Oc1cccc(-c2cc(NCCCCCCNc3cc(-c4cccc(OC(F)(F)F)c4)nc4ccc(N5CCCC5)cc34)c3cc(N4CCCC4)ccc3n2)c1,-91.5% (active)
4,COc1ccc(C2=C(c3ccccc3)c3ccc(OC(C)=O)cc3OC2(C)C)cc1,68.2%
5,Cc1c2c(cc[n+]1Cc1ccc(F)cc1)c1ccc(OCc3cccc(F)c3)cc1n2Cc1cccc(F)c1,-87.7% (active)
6,CC1=CC2(C)/C=C(C)/C=C\CC(O)/C=C3/C=CC(=C4C(=O)OC2(CC1C)C4=O)OC3 (stereo unspecified),24.2%
7,O=C1OC(=O)C2C1CC=CC2c1ccccc1 (stereo unspecified),93.7%
8,C=C(C)[C@H]1CC/C(C)=C/CC[C@]2(C)O[C@H]2CC/C(COC(=O)[C@@H](OC(C)=O)[C@H](NC(=O)c2ccccc2)c2ccccc2)=C\[C@@H]1O,88.5%
9,O=C(O)c1cn(C2CC2)c2cc(N3CCN(C(=O)C[n+]4cccc5ccccc54)CC3)c(F)cc2c1=O,99.8%
10,COc1ccc(Nn2c(SCC(=O)Nc3nc(-c4ccc(Cl)cc4)cs3)nc(C)c2C)cc1,79.7%
11,Cn1c2c(Cl)c(Cl)ccc2c2cc(N)[nH]c(=O)c21,68.5%
12,CC(=O)c1c[nH]c2ccc(-c3ccnc(Nc4ccc(NC(=O)c5cccc(F)c5)c(CN5CCOCC5)c4)n3)cc12,-37.5% (active)
13,Clc1nc(Nc2ccccc2)nc(Nc2ccccc2)n1,88.8%
14,O=C1Nc2c(ccc(Cl)c2Cl)/C1=C/c1ccccn1,84.7%
15,Cc1ccc2nc3c(cc2c1)CSc1nnc(-c2ccc[nH]c2=S)n1N3,93.4%
16,CN1CCN(C(=O)[C@]2(C)CC[C@]3(C)CC[C@]4(C)C(=CC(=O)[C@@H]5[C@@]6(C)CCC(=O)NC(C)(C)[C@@H]6CC[C@]54C)[C@@H]3C2)CC1,107%
17,COc1ccc(-c2nn(Cc3ccccc3)c3c2-c2oncc2CC3)cc1OC,77.8%
18,O=c1[nH]c2c(s1)CCCC2CN1CCCCC1 (stereo unspecified),133%
19,CC(C)(C)CC(C)(C)Nc1c(-c2ccc3c(c2)OCO3)nc2cnccn12,83.9%
